# PubChem BioAssay (NCATS)
# Results filed as inconclusive are left out. A call without a number means that no potency is given here. Activity calls are given as the source filed them. Calls come from the whole dose curve; as a rule, active = well fitted curve in the direction sought with a large enough effect; inconclusive = small, poorly fitted or top-dose-only effect, or another doubt; inactive = no such curve, though single readings can be large; an effect the other way counts as inactive or inconclusive.
# Assays:
# [1] = target: Phospholipid hydroperoxide glutathione peroxidase GPX4 (Homo sapiens) (UniProt P36969); assay: Primary qHTS Assay for Inhibitors of Recombinant Selenoprotein Glutathione Peroxidase 4 (GPX4) (AID 1845192); note: nearly all actives have a fitted effect of over 65% in size
# Chain of Phospholipid hydroperoxide glutathione peroxidase GPX4 (Homo sapiens) (P36969 whole entry, looked up): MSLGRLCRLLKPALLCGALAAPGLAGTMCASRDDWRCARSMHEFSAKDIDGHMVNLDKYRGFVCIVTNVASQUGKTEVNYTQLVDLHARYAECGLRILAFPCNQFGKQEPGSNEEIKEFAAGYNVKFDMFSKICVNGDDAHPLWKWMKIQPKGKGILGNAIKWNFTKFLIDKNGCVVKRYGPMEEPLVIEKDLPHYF
# Outline: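 qHTS, GR-coupled: GPX4 200 nM + cpd 30 min RT → GSH 1 mM, NADPH 0.5 mM, GR 100 nM → CHP 0.5 mM start; fluor 340/450 at t0 and t15 min; no-enzyme wells as control.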
# [2] = Quantitative High-Throughput drug screen in 47 multiple myeloma cell lines against the NCATS MIPE library collection: EJM_DSMZ cell viability assay (AID 1918926; note: nearly all actives have a fitted effect of over 30% in size; note: potency is the fitted concentration of half-maximal effect)
# Outline: (§1)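 Myeloma cell lines, 500 cells per well, exposed to MIPE 4.0 library compounds for 48 h at 37C, 5% CO2. Viability from ATP by CellTiter-Glo luminescence; normalised to DMSO (100%) and media-only (0%) wells.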
# [3] = Quantitative High-Throughput drug screen in 47 multiple myeloma cell lines against the NCATS MIPE library collection: AMO1_DSMZ cell viability assay (AID 1918927; note: nearly all actives have a fitted effect of over 30% in size; note: potency is the fitted concentration of half-maximal effect)
# Outline: as §1
# [4] = Quantitative High-Throughput drug screen in 47 multiple myeloma cell lines against the NCATS MIPE library collection: FR4_PLB cell viability assay (AID 1918924; note: nearly all actives have a fitted effect of over 35% in size; note: potency is the fitted concentration of half-maximal effect)
# Outline: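 Relative luminescence from CellTiter-Glo served as the viability signal, referenced to DMSO-treated (100%) and cell-free medium (0%) controls. Treatment lasted 48 hours at 37C with 500 cells per well.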
# [5] = Quantitative High-Throughput drug screen in 47 multiple myeloma cell lines against the NCATS MIPE library collection: ARP1_JJKsccF8 cell viability assay (AID 1918928; note: nearly all actives have a fitted effect of over 40% in size; note: potency is the fitted concentration of half-maximal effect)
# Outline: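 Viability screen: myeloma cells (500/well) incubated 48 h at 37 °C, humidified 5% CO2, with pinned library compounds; CellTiter-Glo added, luminescence read; DMSO wells set 100%, medium-only wells 0%.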
# [6] = Quantitative High-Throughput drug screen in 47 multiple myeloma cell lines against the NCATS MIPE library collection: Delta47_JCRB cell viability assay (AID 1918925; note: nearly all actives have a fitted effect of over 45% in size; note: potency is the fitted concentration of half-maximal effect)
# Outline: as §1
# [7] = Primary fluorescence-based thiol-reactive (MSTI) qHTS assay for identification of artifact compounds. (AID 1845221); note: nearly all actives have a fitted effect of over 65% in size; note: potency is the fitted concentration of half-maximal effect
# Outline: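 Probe: MSTI 4 uM, PBS pH 7.4, 2% DMSO. Incubation 1 h, RT, light-protected. Readout fluorescence 525/598 nm.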
# [8] = Primary redox qHTS assay for identification of artifact compounds. (AID 1845223)
# Outline: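 Redox-cycling detection via DTT (250 uM final) oxidation coupled to Amplex Red (25 uM)/HRP (250 mU/mL) in HBSS. 15 min preincubation plus 30 min after DTT, room temperature. Ex/Em 525/598 nm; 4-parameter Hill fit against DMSO and 10 uM DA3003.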
# [9] = target: Luciferin 4-monooxygenase (Photinus pyralis) (UniProt P08659); assay: Primary firefly luciferase (FLuc) qHTS assay for identification of artifact compounds. (AID 1845220); note: nearly all actives have a fitted effect of over 60% in size
# Outline: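 In this counter-screen for luciferase artifacts, test compounds met substrate (10 uM each luciferin and ATP) before 10 nM enzyme started the reaction. Light output was measured 5 min later.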
compound,measurement,setting,value
CC(C(C)N1CC(=O)NC(=O)C1)N1CC(=O)NC(=O)C1 (stereo not drawn),Potency,[1],inactive
same,Potency,[2],inactive
same,Potency,[3],0.332 µM (active)
CCCCC(=O)O[C@]1(C(=O)CO)[C@@H](C)C[C@H]2[C@@H]3CCC4=CC(=O)C=C[C@]4(C)[C@@]3(F)[C@@H](O)C[C@@]21C,Potency,[1],inactive
same,Potency,[4],inactive
same,Potency,[3],inactive
C[C@@H](NCc1cc2ccccc2[nH]1)c1cccc2ccccc12,Potency,[1],inactive
same,Potency,[2],inactive
CCN(CC)CCCCNc1ncc2c(n1)N(C)C(=O)N(c1c(Cl)c(OC)cc(OC)c1Cl)C2,Potency,[1],inactive
same,Potency,[3],inactive
COC(=O)[C@H](CCCN=C(N)N)NS(=O)(=O)c1ccc(C)cc1,Potency,[1],inactive
same,Potency,[4],inactive
same,Potency,[2],inactive
same,Potency,[3],inactive
same,Potency,[5],inactive
CCCCCCCCc1ccc(CCC(N)(CO)CO)cc1,Potency,[1],inactive
same,Potency,[6],5.26 µM (active)
same,Potency,[2],23.5 µM (active)
same,Potency,[3],8.33 µM (active)
same,Potency,[5],10.5 µM (active)
Nc1cccc2c1C(=O)N(C1CCC(=O)NC1=O)C2=O (stereo not drawn),Potency,[1],inactive
same,Potency,[6],0.0037 µM (active)
CC(N[C@H]1CCCC[C@H]1NC(=O)c1ccc(Cl)cc1)c1cccc2ccccc12 (stereo partly drawn),Potency,[1],inactive
same,Potency,[5],inactive
CC(Cc1ccc(O)c(O)c1)(NN)C(=O)O (stereo not drawn),Potency,[1],inactive
same,Potency,[6],inactive
COc1cc(C(=O)NC2CCN(C)CC2)ccc1Nc1ncc2c(n1)N(C1CCCC1)CCC(=O)N2C(C)C,Potency,[1],inactive
same,Potency,[6],14.8 µM (active)
same,Potency,[2],16.6 µM (active)
same,Potency,[3],9.35 µM (active)
same,Potency,[5],29.6 µM (active)
CC(C)c1cnn2c(NCc3ccccc3)cc(NCCCCCCN)nc12,Potency,[1],inactive
same,Potency,[4],18.7 µM (active)
same,Potency,[2],13.2 µM (active)
same,Potency,[3],23.5 µM (active)
same,Potency,[5],16.6 µM (active)
O=c1ccn([C@@H]2O[C@H](CO)[C@H](O)[C@@H]2F)c(=O)[nH]1,Potency,[1],inactive
same,Potency,[4],inactive
same,Potency,[5],inactive
CC(Oc1ccc(O)cc1)(P(=O)(O)O)P(=O)(O)O,Potency,[1],inactive
same,Potency,[5],inactive
COc1cc(C[C@@H](CO)[C@H](CO)Cc2ccc(O)c(OC)c2)ccc1O,Potency,[1],inactive
same,Potency,[6],0.662 µM (active)
same,Potency,[2],0.264 µM (active)
same,Potency,[3],4.69 µM (active)
Nc1nc(=O)n([C@H]2C[C@H](O)[C@@H](CO)O2)cc1F,Potency,[1],inactive
same,Potency,[4],inactive
same,Potency,[2],inactive
same,Potency,[5],0.526 µM (active)
C=C[C@@H]1CN2CCC1C[C@H]2[C@H](O)c1ccnc2ccc(OC)cc12 (stereo partly drawn),Potency,[1],inactive
same,Potency,[3],inactive
CCCCCCCN(CC)CCCC(O)c1ccc(NS(C)(=O)=O)cc1 (stereo not drawn),Potency,[1],inactive
same,Potency,[4],inactive
same,Potency,[3],23.5 µM (active)
same,Potency,[5],inactive
c1coc(CNc2ncnc3nc[nH]c23)c1,Potency,[1],inactive
same,Potency,[6],inactive
same,Potency,[2],inactive
same,Potency,[3],inactive
same,Potency,[5],inactive
COc1ccc(S(=O)(=O)Nc2cccnc2Nc2ccc(O)cc2)cc1,Potency,[7],4.23 µM (active)
same,Potency,[8],inactive
same,Potency,[4],0.0264 µM (active)
same,Potency,[6],0.0264 µM (active)
same,Potency,[2],0.296 µM (active)
same,Potency,[5],0.059 µM (active)
Cc1cc(C(=O)NOCCO)c(Nc2ccc(I)cc2F)n(C)c1=O,Potency,[1],inactive
same,Potency,[2],inactive
same,Potency,[3],0.118 µM (active)
COC1=C(OC)C(=O)C(CC=C(C)CCC=C(C)CCC=C(C)CCC=C(C)CCC=C(C)CCC=C(C)CCC=C(C)CCC=C(C)CCC=C(C)CCC=C(C)C)=C(C)C1=O,outcome,[1],inactive [at 4.52 µM]
same,Potency,[4],inactive
same,Potency,[3],inactive
same,Potency,[5],inactive
CN1C(C(=O)Nc2ccccn2)=C(O)c2sc(Cl)cc2S1(=O)=O,Potency,[1],inactive
same,Potency,[6],2.96 µM (active)
same,Potency,[5],2.64 µM (active)
Cc1ccccc1C(=O)Nc1ccc(C(=O)N2CCCC(O)c3cc(Cl)ccc32)c(C)c1 (stereo not drawn),Potency,[9],inactive
same,Potency,[7],inactive
same,Potency,[8],inactive
same,Potency,[4],inactive
same,Potency,[6],inactive
same,Potency,[2],20.9 µM (active)
same,Potency,[5],inactive
C[N+](C)([O-])CCNc1ccc(NCC[N+](C)(C)[O-])c2c1C(=O)c1c(O)ccc(O)c1C2=O,Potency,[1],inactive
same,Potency,[4],inactive
same,Potency,[3],inactive
COc1ccc(C=Cc2cc(OC)c(OC)c(OC)c2)cc1NC(=O)[C@H](N)CO,Potency,[1],inactive
same,Potency,[2],0.0105 µM (active)
same,Potency,[5],0.0053 µM (active)
CC(C)NC[C@@H](C(=O)N1CCN(c2ncnc3c2[C@H](C)C[C@H]3O)CC1)c1ccc(Cl)cc1,Potency,[1],inactive
same,Potency,[6],0.0935 µM (active)
same,Potency,[2],16.6 µM (active)
same,Potency,[3],4.18 µM (active)
same,Potency,[5],2.09 µM (active)
O=C(Nc1cccc(Nc2ncc(Br)c(NCCc3cnc[nH]3)n2)c1)N1CCCC1,Potency,[1],inactive
same,Potency,[6],4.18 µM (active)
same,Potency,[2],16.6 µM (active)
same,Potency,[3],inactive
same,Potency,[5],18.7 µM (active)
NC(=O)c1cccc(-c2cccc(OC(=O)NC3CCCCC3)c2)c1,Potency,[1],inactive
same,Potency,[2],inactive
same,Potency,[3],inactive
same,Potency,[5],inactive
